{"source": "ChEMBL document CHEMBL1157539", "about": "“Thousands of chemical starting points for antimalarial lead identification” (Nature, 2010)", "note": "In all, about 13,000 compounds were measured (“IFI”: median about 4, highest 2% from about 17 on). The entries come from a sample that favours the highest values as a whole.", "data": [{"test": "GSK_TCMDC: Inhibition Frequency Index (IFI). The number of non-kinase HTS assays where a compound showed > 50 % inhibition, expressed as a percentage of the number of such assays in which the compound was tested", "format": "functional", "units": {"IFI": "%"}, "values": [{"smiles": "Cc1ccc(NC(=O)c2cc(S(=O)(=O)NC(C)(C)C)ccc2C)nc1", "IFI": 0}, {"smiles": "FC(F)(F)COc1ccc(CNCCCCCCNCc2ccc(OCC(F)(F)F)c3ccccc23)c2ccccc12", "IFI": 21}, {"smiles": "Cc1cc(C(=O)NC2CCN(CC3(c4ccccc4)CCCCC3)CC2)on1", "IFI": 6.38}, {"smiles": "O=C(Nc1cccc(F)c1)NC1CCN(CCCCCNC(=O)C2CC2c2ccc(Cl)c(Cl)c2)CC1", "note": "(stereo unspecified)", "IFI": 11.5}, {"smiles": "COc1ccc(CCCCN2C(=O)C(c3ccccc3)(c3ccccc3)N=C2N)cc1", "IFI": 7.69}, {"smiles": "CCCCCNC(=N)c1ccc(OCCCCCOc2ccc(C(=N)NCCCCC)cc2)cc1", "IFI": 5}, {"smiles": "CC1(C)N=C(N)N=C(Nc2ccc(Cl)cc2)N1", "IFI": 0.76}, {"smiles": "CCN(CC)CCNC(=O)/C(=C/C=C/c1cc2cc(Cl)c(Cl)cc2[nH]1)OC", "IFI": 7.63}, {"smiles": "CCOc1c(CNCCCCCCNCc2ccc3ccccc3c2OCC)ccc2ccccc12", "IFI": 22}, {"smiles": "CCSc1ccc(C)cc1CON1C(N)=NC(N)=NC1(C)C", "IFI": 6.34}, {"smiles": "N=C1C=C(N)C(=O)c2ccccc21", "IFI": 20.8}, {"smiles": "c1ccc2c(NCCCCCCCCNc3ccnc4ccccc34)ccnc2c1", "IFI": 8.27}, {"smiles": "CC(Cc1ccc(OCCCCOc2ccccc2)cc1)NCCc1ccc(Oc2ccccc2)cc1", "note": "(stereo unspecified)", "IFI": 18.2}, {"smiles": "O=[N+]([O-])c1ccc(N/C(=N\\c2ccccc2Br)NC2CCCc3ccccc32)c(O)c1", "note": "(stereo unspecified)", "IFI": 4.17}, {"smiles": "CCc1cn(CCOC)c2ccc(C(=O)N[C@@H](Cc3ccccc3)[C@H](O)CNC(C)(C)CCCC(C)C)cc12", "IFI": 5.07}, {"smiles": "CCCCN(CCCC)CCCN(CCCN(CCCC)CCCC)c1cc(C)nc(Nc2ccc3cc(Br)ccc3c2)n1", "IFI": 15.2}, {"smiles": "CCC1(c2ccccc2)N=C(N)N(CCCc2ccccc2)C1=O", "note": "(stereo unspecified)", "IFI": 7.14}, {"smiles": "Cc1nnsc1C(=O)Nc1cccc(-c2cccc(-c3nc4cc(F)ccc4[nH]3)c2)c1", "IFI": 6.42}, {"smiles": "CC(C)c1cn2c3c(cc(C(=O)N[C@@H](Cc4ccccc4)[C@H](O)CNC4CCCCC4)cc13)N(C)S(=O)(=O)CC2", "IFI": 2.94}, {"smiles": "Cc1ccccc1CN1CCCN(Cc2ccc(C(=O)Nc3ccc(C(C)(C)C)cc3)cc2)CC1", "IFI": 18.4}, {"smiles": "COc1ccc(CCN(C)CCCCc2ccc(NC(=O)c3cccc4c(=O)c5cc(F)ccc5sc34)cc2)cc1OC", "IFI": 10}, {"smiles": "COc1ccc2c(NN=Cc3ccc(N(C)C)cc3)ccnc2c1", "IFI": 5.8}, {"smiles": "COc1ccc(-c2cccc(NC(=O)c3cccc(C#N)c3)c2)cc1CN1CCC(O)CC1", "IFI": 0}, {"smiles": "COc1ccc(O)c(C(=O)c2cc(C(=O)NC3CCCCC3)c(=O)n(C3CCCCC3)c2)c1", "IFI": 10.8}, {"smiles": "C[C@@H](C(N)=O)N1CCCCC1c1ccc(OCc2cccc(F)c2)cc1", "note": "(stereo partly specified)", "IFI": 33.8}, {"smiles": "Oc1c(C(Nc2nc3ccccc3s2)c2ccc(OC(F)F)cc2)ccc2cccnc12", "note": "(stereo unspecified)", "IFI": 9.4}, {"smiles": "CCCCOC(=O)c1ccc(NC(=O)Nc2ccc(Cn3ncc(N4CCCNCC4)c(Cl)c3=O)cc2)cc1", "IFI": 5.97}, {"smiles": "NC(=O)c1ccc(C(=O)Nc2cccc(-c3ccc(-c4nc5cc(C(F)(F)F)ccc5[nH]4)cc3)c2)cc1", "IFI": 2.59}, {"smiles": "CCN(CC)CCN(Cc1ccc(-c2ccc(C(F)(F)F)cc2)cc1)C(=O)Cn1c(CCc2cccc(F)c2F)nc(=O)c2ccccc21", "IFI": 8.39}, {"smiles": "COc1ccc(CC2(c3ccc(F)cc3)N=C(N)N(CCCc3ccc(F)c(F)c3)C2=O)cc1", "note": "(stereo unspecified)", "IFI": 20}, {"smiles": "Cc1cc(C)c(CON2C(=N)N=C(N)NC2(C)C)cc1C", "IFI": 3.57}, {"smiles": "Clc1ccc(Cl)c2[nH]c(CNCCCNc3nc4ccccc4[nH]3)cc12", "IFI": 4.38}, {"smiles": "Cc1cc(SC(C)(C)C)cc2c(Cl)c(C(N)=O)cnc12", "IFI": 32.5}, {"smiles": "Cc1cccc(Nc2c(-c3cc(Br)ccc3O)nc3ncccn23)c1", "IFI": 8.7}, {"smiles": "Oc1ccc(CCCNc2nc(NCc3cccc4ccccc34)nc(N3CCNCC3)n2)cc1", "IFI": 7.69}, {"smiles": "CCC(C)c1ccc(Nc2nc(C)cc(N(CC)CCCN3CCCCC3)n2)cc1", "note": "(stereo unspecified)", "IFI": 19.5}, {"smiles": "COc1ccccc1CCCN1C(=O)C(c2ccccc2)(c2ccccc2)N=C1N", "IFI": 22.3}, {"smiles": "CC(C)(C(=O)Nc1ccc(C2CCC(NCC3CC3)CC2)c(Cl)c1)c1cccc(OC(F)F)c1", "note": "(stereo unspecified)", "IFI": 23.4}, {"smiles": "Nc1c2ccccc2nc2ccc(Cl)cc12", "IFI": 9.03}, {"smiles": "CCCCCCN1CCCN(Cc2ccc(C(=O)Nc3ccc(C(C)C)cc3)cc2)CC1", "IFI": 19.7}, {"smiles": "COc1ccc(S(=O)(=O)Nc2ccc(C(=O)NCc3ccccc3C(F)(F)F)cc2)cc1N1CCN(CC2CC2)CC1", "IFI": 19.4}, {"smiles": "CC(=O)Nc1cccc(Nc2nccc(Nc3ccc(Oc4ccccc4)cc3)n2)c1", "IFI": 4.96}, {"smiles": "CCCCCCCOc1ccc(NC(=O)Nc2ccc(Cn3ncc(N4CCCNCC4)c(Cl)c3=O)cc2)cc1", "IFI": 19.1}, {"smiles": "CCOc1ccccc1N1CCN(CCCNC(=O)/C(=C/C=C/c2cc3cc(Cl)c(Cl)cc3[nH]2)OC)CC1", "IFI": 10.8}, {"smiles": "Cc1ccccc1Nc1nc(Nc2ccccc2)c2ccccc2n1", "IFI": 3.65}, {"smiles": "Cc1nc(-c2ccc(-c3ccc(NC(=O)c4coc5ccc(N6CC(C)N(C)C(C)C6)cc45)cc3)c(C)c2)no1", "note": "(stereo unspecified)", "IFI": 4.08}, {"smiles": "CC(C)c1ccc(S(=O)(=O)Nc2cccc(CCN3CCC(N4CCCCC4)CC3)c2)cc1", "IFI": 9.52}, {"smiles": "CCOC(=O)C(NC(=O)c1ccc([N+](=O)[O-])o1)C(C)C", "note": "(stereo unspecified)", "IFI": 1.41}, {"smiles": "Cc1cc(=NN=Cc2ccc(Cl)cc2)c2cccc(C)c2[nH]1", "IFI": 1.45}, {"smiles": "Cc1ccc(/C=C/C(=O)NC2CCC(N3CCC(c4ccccc4C)CC3)CC2)cc1C", "note": "(stereo unspecified)", "IFI": 15}, {"smiles": "O=c1c(Br)ccccc1Br", "IFI": 11.6}, {"smiles": "CC(C)C[C@H](NC(=O)c1cc2ccccc2s1)C(=O)N[C@H]1CCN(Cc2ccc(OC[C@@H]3CCCN3C)c(Cl)c2)C1", "IFI": 6.67}, {"smiles": "CCC(C)c1ccc(NC(=O)C(C)c2ccc([N+](=O)[O-])cc2)cc1", "note": "(stereo unspecified)", "IFI": 23.7}, {"smiles": "CC1(C)NC(N)=NC(=N)N1OCCOc1ccc(Cc2ccccc2)cc1", "IFI": 4.41}, {"smiles": "FC(F)(F)COc1ccc(CCNCCCCNCCc2ccc(OCC(F)(F)F)c3ccccc23)c2ccccc12", "IFI": 20.3}, {"smiles": "O=C(NC1CCN(Cc2ccc3c(c2)OCCO3)CC1)c1ccc(-c2cccc(Cl)c2)s1", "IFI": 15.2}, {"smiles": "CC(C)CNCc1ccc(-c2cccc(CNc3ccc4ncccc4c3)c2)cc1", "IFI": 8.51}, {"smiles": "CC(c1cccc(Nc2nccc(-c3c(-c4cccc(NC(=O)c5c(F)cccc5F)c4)nn4ccccc34)n2)c1)S(C)(=O)=O", "note": "(stereo unspecified)", "IFI": 6.31}, {"smiles": "CCCCNC(=N)c1ccc(OCCCCCOc2ccc(C(=N)NCCCC)cc2)cc1", "IFI": 2.26}, {"smiles": "COCCN1CCN(Cc2ccc(-c3ccc(-c4nc5cc(F)ccc5[nH]4)cc3)cc2)CC1", "IFI": 4.9}, {"smiles": "CC1(C)NC(=N)NC(=N)N1OCC=Cc1ccccc1", "IFI": 3.57}, {"smiles": "N=C(Nc1cccc(Cc2ccccc2)n1)Nc1ncccn1", "IFI": 17.2}, {"smiles": "CC(=O)Nc1ccc(CN2CCC(NC(=O)c3ccc(-c4cccc(C(F)(F)F)c4)s3)CC2)cc1", "IFI": 10.3}, {"smiles": "Oc1ccc(CCNc2nc(NCCCOc3cccc(CN4CCCCC4)c3Cl)nc(N3CCNCC3)n2)cc1", "IFI": 4.69}, {"smiles": "FC(F)(F)COc1ccc2ccccc2c1CNCCCCCCNCc1c(OCC(F)(F)F)ccc2ccccc12", "IFI": 14.9}, {"smiles": "C=CCNS(=O)(=O)c1ccc(NC(=O)C(C)Oc2ccc([N+](=O)[O-])cc2)cc1", "note": "(stereo unspecified)", "IFI": 14.8}, {"smiles": "Oc1ccc2nc(NCCCc3ccccc3)nc(NCCc3ccccc3)c2c1", "IFI": 14.1}, {"smiles": "O=C(Nc1ccc([N+](=O)[O-])cc1)Nc1cc(OCC(F)(F)F)cc(OCC(F)(F)F)c1", "IFI": 9.6}, {"smiles": "COc1ccccc1-n1ccnc1SCC(=O)Nc1cccc(C(F)(F)F)c1", "IFI": 5.93}, {"smiles": "Oc1ccc(CCNc2nc(NCCCOc3ccccc3-c3cccnc3)nc(N3CCNCC3)n2)cc1", "IFI": 6.9}, {"smiles": "Cc1nnc2sc(-c3cccc(NC(=O)c4ccc(N5CCCCC5)c([N+](=O)[O-])c4)c3)nn12", "IFI": 1.47}, {"smiles": "CCc1c(C(=O)NC2CCC(N3CCC(c4ccccc4OC)CC3)CC2)[nH]c2ccc(OC)cc12", "note": "(stereo unspecified)", "IFI": 6.45}, {"smiles": "C[C@H](Cc1ccc(OCCCCCCOc2ccc(C[C@@H](C)N[C@H](C)c3ccccc3)cc2)cc1)NC[C@H](O)c1cccc(Cl)c1", "IFI": 19.6}, {"smiles": "Cc1cc(N[C@@H](Cc2ccccc2)C(=O)NCc2cccc(F)c2)nc(NCCc2cccs2)n1", "IFI": 12.8}, {"smiles": "COc1c(Br)cc(Br)cc1-c1ccc(CN2C3CCCC2CCC3)[nH]1", "IFI": 6.82}, {"smiles": "COc1cc(NC(=O)c2sc(-c3ccc(Cl)cc3)cc2NC(=O)c2cccnc2)ccc1OCCN1CCCC1", "IFI": 7.19}, {"smiles": "Cc1[nH]c(C)c(-c2ccc(OCc3cccc(C(F)(F)F)c3)nc2)c(=O)c1Br", "IFI": 13.8}, {"smiles": "CS(=O)(=O)NCCCNCc1ccc(-c2ccc(-c3nc4cc(C(F)(F)F)ccc4[nH]3)cc2)cc1", "IFI": 5.94}, {"smiles": "NC1=NC2(CCCCC2)N(OCCCCCCN2C(=O)c3ccccc3C2=O)C(N)=N1", "IFI": 1.43}, {"smiles": "FC(F)(F)c1cccc(CCNc2nccc(NCc3ccc(Cl)cc3Cl)n2)c1", "IFI": 25}, {"smiles": "CC(C)C[C@H](NC(=O)c1cc2ccccc2s1)C(=O)N[C@H]1CCN(Cc2ccc(OCCCN(C)C)c(Cl)c2)C1", "IFI": 17.2}, {"smiles": "Nc1nccc2ccc(-c3ccc(Oc4ccccc4)cc3)cc12", "IFI": 20.7}, {"smiles": "COc1cc(NCCCNCc2cn(S(=O)(=O)c3ccccc3)c3ccccc23)nc2ccccc12", "IFI": 8.96}, {"smiles": "O=c1[nH]ccc2nc(N[C@@H]3CCNC3)nc(Nc3cc(Cl)cc(Cl)c3)c12", "IFI": 16.7}, {"smiles": "Fc1ccc2[nH]c(-c3cccc(-c4ccc(CN5CCC(CCN6CCCCC6)CC5)cc4)c3)nc2c1", "IFI": 8.33}, {"smiles": "COc1cc(NCC(C)CNCc2cn(Cc3ccccc3)c3ccccc23)nc2ccccc12", "note": "(stereo unspecified)", "IFI": 7.19}]}]}
